Methyltransferases: Primary Screen for Target Class Profiling of Small Molecule Inhibitors of Methyltransferases; purified enzyme, MTase-Glo SAH luminescence; active compounds read low; calls only at 40 µM; 25,000 compounds, 3.9% hits; call rule not given here
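Each enzyme was assayed with SAM and its substrate. SAH formation detected by MTase-Glo luminescence; single-point 40 uM screen[…].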
Numbers without * were called inactive; i = inactive; + = active, no number; ! = not active in a repeat. The full list was thinned out, with hits kept by preference. On the % scale 0 is the no-effect control and ±100 the full control effect.

SMILES	Methyltransferases
O=C(CCCn1ccc2cc(S(=O)(=O)N3CCCC3)ccc21)NCc1ccco1	i
CCc1cc2c(cc3n2CC(C)(C(=O)NC2CCCCC2)N(c2cc(C)cc(C)c2)C3=O)s1 (stereo unspecified)	i
CCCC1c2ccc(C)n2CCN1C(=O)Nc1cccc(C)c1 (stereo unspecified)	i
Cn1c(=O)n(C)c2cc(S(=O)(=O)N3CCN(c4ccccc4F)CC3)ccc21	i
COc1cc(C2Oc3c(OC)cc(CCCO)cc3C2CO)ccc1O (stereo unspecified)	+
CCC(C)NC(=O)c1ccc2c(=O)n(Cc3ccccc3)c3nn(Cc4ccc(F)cc4)c(=O)n3c2c1 (stereo unspecified)	i
COc1ccccc1CNC(=O)C1(C)Cn2cnc(C(=O)NCc3cccc(C)c3)c2C(=O)N1C1CC1 (stereo unspecified)	i
O=S(=O)(Nc1cc(Cl)c(Oc2cnc3ccccc3c2)c(Cl)c1)c1ccc(Cl)cc1Cl	+
c1ccc(-c2nnc([C@H]3CCN(C4CCC4)C3)o2)cc1	i
C[C@@H]1CC[C@]2(C(=O)O[C@@H]3O[C@H](CO)[C@@H](O)[C@H](O)[C@H]3O)CC[C@]3(C)C(=CCC4[C@@]5(C)C[C@@H](O)[C@H](O)C(C)(C)C5CC[C@]43C)C2[C@]1(C)O (stereo partly specified)	i
COC(=O)COc1cc2oc(=O)cc(-c3ccccc3)c2cc1Cl	i
CN1C(=O)c2cc(C(=O)NCc3ccc4c(c3)OCO4)nn2CC1(C)C(=O)NC1CCCC1 (stereo unspecified)	i
COc1cc(N2CCC(N3CCN(C)CC3)CC2)ccc1Nc1ncc(Cl)c(Nc2ccccc2S(=O)(=O)C(C)C)n1	+
C[C@H](Cc1ccc(O)c(O)c1)[C@@H](C)Cc1ccc(O)c(O)c1	+
COc1ccc(CNC(=O)Cn2nc3n(CC(C)C)c(=O)c4ccccc4n3c2=O)cc1	i
O=C(CCc1nnc2ccc(NCc3ccccc3Cl)nn12)NCC1CCCO1 (stereo unspecified)	i
COc1ccc(NC(=O)c2ncn3c2C(=O)N(C2CC2)C(C)(C(=O)NC2CCCC2)C3)c(OC)c1 (stereo unspecified)	i
CC(Nc1nc2c(S(=O)(=O)c3ccc(Cl)cc3)nnn2c2ccccc12)c1ccccc1 (stereo unspecified)	i
COc1cc(C(O)C(CO)Oc2ccc(CCCO[C@@H]3O[C@@H](C)[C@H](O)[C@@H](O)[C@H]3O)cc2OC)ccc1O (stereo partly specified)	+
COc1ccc(-c2n[nH]n3c2nc(=O)c2ccc(C(=O)NCc4ccccc4OC)cc23)cc1	i
CCCn1c(=O)c2ccc(C(=O)NCC(C)C)cc2n2c(=O)n(CC(=O)Nc3ccc(C)cc3C)nc12	i
Cc1ccc(Cn2c(=O)c3ccccc3n3c(CCC(=O)N4CCC(N5CCCCC5)CC4)nnc23)cc1	+
CN(CC(=O)N(Cc1ccc(C2CCCCC2)cc1)c1ccc(C(=O)O)cc1)S(=O)(=O)c1c(F)c(F)c(F)c(F)c1F	+
COc1cc2c(cc1-c1c(C)noc1C)ncc1[nH]c(=O)n(C(C)c3ccccn3)c12 (stereo unspecified)	+!
COc1cc(N2CCC(O)CC2)ccc1Nc1cc(Nc2ccccc2S(=O)(=O)C(C)C)c2cc[nH]c2n1	+
SMILES	Methyltransferases
COc1cccc([S+](=O)([O-])N2CC(N3CCc4ccccc43)C2)c1	i
COc1cc(/C=C/C(=O)OC2CC3CCC2(C)C3(C)C)ccc1O (stereo unspecified)	i
Cc1ccc(Cn2c(=O)c3ccccc3n3c(CCC(=O)N4CCN(C5CCCCC5)CC4)nnc23)cc1	i
COC1OC(=O)C2=C1C1(C)CCCC(C)(C)C1CC2O (stereo unspecified)	i
Cc1cc2c(C(C)C)c(O)c(O)c(C=O)c2c(O)c1-c1c(C)cc2c(C(C)C)c(O)c(O)c(C=O)c2c1O	+
COc1cc2c(cc1OC)CN(CCc1ccc(NC(=O)c3cc(OC)c(OC)cc3NC(=O)c3cnc4ccccc4c3)cc1)CC2	i
Cc1ccc(N2C(=O)c3cc(-c4ccco4)nn3CC2(C)C(=O)NC2CCCCCC2)c(C)c1 (stereo unspecified)	i
CCCn1c(=O)c2ccc(C(=O)NCC(C)C)cc2n2c(=O)n(CC(=O)Nc3ccc(F)cc3)nc12	i
CCC(C(=O)NCCc1cccs1)n1ccc2cc(S(=O)(=O)N3CCCCC3)ccc21 (stereo unspecified)	i
CC1(C(=O)NC2CCCC2)Cn2c(nc3ccccc32)C(=O)N1CCCc1ccccc1 (stereo unspecified)	i
CN1C(=O)c2cc(C(=O)NCc3ccc4c(c3)OCO4)nn2CC1(C)C(=O)NC1CCCCCC1 (stereo unspecified)	i
Cc1nn(-c2ccccc2)c(C)c1/C=N/N1CCN(Cc2ccccc2)CC1	i
CC(C)COC(=O)c1ccc2c(c1)C1C=CCC1C(c1ccc(Cl)cc1)N2 (stereo unspecified)	i
Cc1cccc(NC(=O)Cn2nc3n(C(C)C)c(=O)c4ccc(C(=O)NC(C)C)cc4n3c2=O)c1	i
Cc1ccc(C)c(N2C(=O)c3cc4occc4n3CC2(C)C(=O)NC2CCCCCC2)c1 (stereo unspecified)	i
CCOc1ccc(CN2C(=O)c3ccc(-c4ccco4)n3CC2(C)C(=O)NC2CCC(C)CC2)cc1 (stereo unspecified)	i
O=C(CCn1ccc2cc(S(=O)(=O)N3CCCCC3)ccc21)N1CCN(C(=O)c2ccco2)CC1	i
CN(C)c1cc(N2CCCC(NC(=O)C3CCC3)C2)ncn1 (stereo unspecified)	i
CCN1C(=O)c2cc(C(=O)N3CCN(c4cc(C)ccc4C)CC3)nn2CC1(C)C(=O)NC1CCCC1 (stereo unspecified)	i
NC(=NCCCCCCN=C(N)/N=C(\N)Nc1ccc(Cl)cc1)/N=C(\N)Nc1ccc(Cl)cc1	+
COc1ccc(CNC(=O)O[C@H]2COCCN(c3nc4ccccc4o3)C2)cc1	i
COc1cc(/C=C/C(=O)O[C@H]2[C@H](O)[C@@H](CO)O[C@@]2(CO)O[C@H]2O[C@H](CO)[C@@H](O)[C@H](O)[C@H]2O)cc(OC)c1O	i
O=C(c1ccc(Nc2nccc(-c3cc4ccccc4s3)n2)cc1)N1CCC(N2CCCC2)CC1	+
CC(C)C1c2cccn2CCN1C(=O)Nc1ccc(F)cc1F (stereo unspecified)	i
Cc1cccc(-c2nnn3c2nc(N2CCCC2)c2ccccc23)c1	i
CCCn1c(=O)c2cc(Cl)ccc2n2c(SCC(=O)Nc3ccccc3C)nnc12	i
Cc1cc(C)cc(NC(=O)CSc2nnc3n(CCc4ccccc4)c(=O)c4ccccc4n23)c1	i
CCCCN1C(=O)c2ccc(-c3ccccc3)n2CC1(C)C(=O)NC1CCCCC1 (stereo unspecified)	i
O=C(CCc1nnc2n(Cc3ccc(F)cc3)c(=O)c3ccccc3n12)NCCCN1CCCC1=O	i
CCc1cccc(NC(=O)c2cc3n(n2)CC(C)(C(=O)NC2CCCC2)N(CC)C3=O)c1 (stereo unspecified)	i

Bioassay records deposited in PubChem BioAssay by National Center for Advancing Translational Sciences (NCATS).
